Pf growth 96h = P. falciparum growth inhibition at 96 hour, primary screen for plastid delayed-death inhibitors. Potency, µM (titrated, usually from 28.7 µM), without a hit: at the top dose activity change, negative = inhibition, most hits filed as inhibitors. P. falciparum luciferase reporter growth, 96 h. AID 504834. 6.9% of 320,000 active; also: potency is read from the fitted curve at half-maximal effect
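Delayed-death screen, second-generation endpoint: infected erythrocytes, 2% hematocrit, 0.05% parasitemia final; 96 hours at 37 C, 5% CO2; luciferase detection reagent; luminescence decrease equals reduced growth.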
HCMV antiviral = blocks human cytomegalovirus replication; HFF cells, HCMV-luciferase reporter, 72 h; hits give low values; 4.5% of 410,000 active; AID 1259415; activity change, negative = inhibition, % at 57.5 µM; in the data active = activity change below about -60%; inconclusive = no clear call, values can overlap the other calls; inactive = above about -39%
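Steps: HFFs plated, 16 h 37C; compounds added; HCMV-luciferase added to MOI 1 PFU/cell; 72 h 37C; OneGlo reagent, 5 min room temperature; luminescence read, normalized to controls.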
HCV inh = HCV inhibition | Huh7.5.1 HCVcc-Cre infection, luciferase reporter, 44 h | AID 651820 | 3.4% of 340,000 active | Potency, µM (titrated, usually from 41.8 µM), for inactives: at the top dose activity change, negative = inhibition, actives largely listed as inhibitors; also: potency is read from the fitted curve at half-maximal effect
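HCVcc-Cre virus at an moi near 0.5 was added right after compound to cells cultured 4 h from seeding (1,000 cells/well). Luciferase activity was determined 44 h later, 15 min after substrate addition at RT.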
Pf growth 48h = inhibits P. falciparum growth in the first generation, 48 h; P. falciparum luciferase growth in erythrocytes, 48 h; Potency, µM (doses to about 28.7 µM), for the others: at the highest dose activity change, negative = inhibition, usual class: inhibitors; 5.9% of 310,000 active; AID 504832; also: potency is read from the fitted curve at half-maximal effect
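Luminescence readout; reporter = integrated firefly luciferase in P. falciparum. RBC culture at 2% hematocrit, 0.1% parasitemia final, 37 C/5% CO2; decreased signal taken as growth inhibition.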
* hit, by the source's call; ? = inconclusive; / = not tested or not shown; ! = not active in a repeat; [ ] = remark or other dose. A selection: hits, their analogues and other compounds. The true share with any hit is near 13%. Unless noted, calls follow the shape of the dose curve; as a rule, active = well fitted inhibition curve with a large enough effect; inconclusive = small, poorly fitted or top-dose-only effect, or another doubt; inactive = no such curve, though single readings can be large or run the other way. % is scaled to controls: 0 for no effect and ±100 for the full control effect.

SMILES	Pf growth 96h	HCMV antiviral	HCV inh	Pf growth 48h
O=C(C1CCOCC1)N1CC(=O)N2[C@H](CO)[C@H](c3ccc(-c4ccccc4F)cc3)[C@@H]2C1	/	9	/	/
CCOC(=O)C1=C(O)/C(=C/c2ccccn2)SC1=Nc1ccc(Cl)cc1	15%	-11	?	9.3µM*
COc1ccc(Nc2nc(NCC3CCCO3)c3ccccc3n2)c(OC)c1 (stereo not drawn)	44%	-91*	10µM*	?
C=CCOC(=O)C1=C[C@H](c2ccc(C(F)(F)F)cc2)[C@@H](CCCO)[C@H](OCC)O1	9.3µM*	29	?	?
O=C(c1ccccc1)N1CCc2cc(CNS(=O)(=O)c3ccc(Cl)s3)ccc21	/	-70*	/	/
CCN(CC)c1ccc(/C=N/NC(=O)Cc2cccs2)c(O)c1	?	-100*	?	?
Cc1cccc(CCNC(=O)c2sc3nc4n(c(=O)c3c2C)CCCC4)c1	/	30	/	/
CC(=O)Oc1ccc(OC(C)=O)c(SCCCCCCl)c1	10%	-72*	11µM*	?
COc1ccc(NS(=O)(=O)c2cc(NC(=O)c3ccncc3)ccc2N2CCOCC2)cc1	?	-27	0%	?
O=C(CCn1c(=O)c2cccn2c2ccccc21)Nc1ccc(F)cc1	?	60	?	?
Cc1nnc(NC(=O)c2ccc(S(=O)(=O)N3CC(C)OC(C)C3)cc2)o1 (stereo not drawn)	0%	14	21%	-8%
CCOc1ccc(Nc2nc(NCC3CCCO3)c3ccccc3n2)cc1 (stereo not drawn)	-19%	-31	?	1.2µM*
CC(n1cnnn1)C12CC3CC(CC(C3)C1)C2 (stereo not drawn)	1.7µM*	10	15%	?
Cc1ccc2nc3c(cc(C(=O)NCCN4CCOCC4)c(=N)n3CCCN3CCOCC3)c(=O)n2c1	?	/	10%	12µM*
C=CCn1c(COc2ccccc2)nnc1SCc1ccc(C#N)cc1	0.93µM*	-3	11%	-10%
COc1cccc(N2CC(NC(=O)c3ccc(S(=O)(=O)N4CCCCC4)cc3)CC2=O)c1 (stereo not drawn)	/	-12	/	/
CSCc1cc(N(C)C)nc(SCc2ccc(Cl)c(Cl)c2)n1	?	22	?	10µM*
CCOc1ccc(C2C(C#N)=C(C)NC3=C2C(=O)c2ccccc23)cc1 (stereo not drawn)	9.3µM*	?	-10%	/
COc1ccc(C(c2nnnn2Cc2ccccc2)N2CCN(c3nc4ccccc4s3)CC2)cc1 (stereo not drawn)	/	-13	?	5.2µM*
Cc1ccccc1C1=CC(=O)CC(C)(C)C1=O	/	-19	/	/
CC(=O)N(CCC(c1ccccc1)c1ccco1)Cc1cccs1 (stereo not drawn)	1%	-31	-11%	48%
Cc1ccc2[nH]c(-c3cccc(F)c3)cc(=O)c2c1	4.1µM*	-69*	?	5.2µM*
O=C(c1ccc2c3c(cccc13)CC2)C1CCCN(Cc2ccc(OCCO)cc2)C1 (stereo not drawn)	4%	-12	-21%	6.6µM*
COC(=O)C1=C(c2ccc(F)cc2OCc2ccccc2)C[C@@H]2CC[C@H]1N2C(=O)NCc1cccc(OC)c1	?	-31	?	9.3µM*
COc1ccccc1N(C)S(=O)(=O)c1ccc(C(=O)N(C)Cc2ccc(OC(F)F)cc2)cc1	?	-39	4µM*	12µM*
SMILES	Pf growth 96h	HCMV antiviral	HCV inh	Pf growth 48h
CCc1ccc2oc(C(=O)Nc3cccc(C(F)(F)F)c3)cc(=O)c2c1	/	-6	/	/
COc1ccc(NC(=O)c2oc3c(c2C)-c2nn(Cc4c(F)cccc4Cl)cc2CC3)c(OC)c1	/	29	/	/
NC(=O)Nc1ccc(Cl)cc1	35%	-10	31%	90%
Cc1cc(C)cc(NC(=O)CCCn2c3ccccc3c(=O)c3ccccc32)c1	/	-77*	/	/
Cn1ccc(NC(=O)CCl)n1	-22%	-99*	?	?
O=C1NCCOC(=O)[C@@H](Cc2ccc(F)cc2)CC/C=C/C[C@H]1CC(=O)N(CCO)Cc1ccccc1	/	-33	11µM*	/
CCNC(=S)N/N=C1\CCCCc2ccccc21	?	26	-5%	12µM*
COC(=O)c1cn(CCOc2ccccc2OC)c2ccccc12	-2%	-2	?	-9%
CC(=O)N1CCOc2ccc(S(=O)(=O)N3CCC(C)CC3)cc21	54%	-2	16%	19%
COc1ccccc1OCCCn1cc(C(=O)C2CC2)c2ccccc21	?	?	?	12µM*
O=C(CSCc1c(Cl)cccc1Cl)Nc1ccccc1-c1ccccc1	?	-66*	?	?
O=C(Oc1c(CN2CCOCC2)cc(Cl)c2cccnc12)c1ccccc1F	2.1µM*	-85*	?	-13%
COC(=O)C1=C(c2ccc(OC)c(OC)c2)C[C@@H]2CC[C@H]1N2C(=O)NCc1ccc(F)cc1	?	?	-7%	-53%
COc1ccc(OC)c(C2C(C(=O)Nc3ccc(C)cc3)=C(C)Nc3nnnn32)c1 (stereo not drawn)	/	-27	/	/
COc1cc(-c2cc(=O)c3c(O)cc(O)cc3o2)ccc1O	13µM*	/	13µM*	?
N#CC(=Cc1cccs1)c1nc(-c2ccc(Cl)cc2)cs1	/	-37	/	/
COc1cc(C(=O)Nc2ccc(O)cc2)ccc1OC(C)=O	/	18	-26%	35%
c1ccc(C2CC(c3ccccc3)C(c3ccccc3)N2)cc1 (stereo not drawn)	9.3µM*	11	23%	-5%
Cc1ccc(C(c2sc3ncnn3c2O)N2CCC(C)CC2)cc1 (stereo not drawn)	5.9µM*	3	13%	?
O=[N+]([O-])c1ccc(-[n+]2c(-c3ccccc3)cc(-c3ccccc3)cc2-c2ccccc2)cc1	0%	?	-12%	?
CN1CCc2nc(SCc3ccccc3Br)c(C#N)cc2C1	13%	-20	7.9µM*	?
O=S(=O)(c1cc(Cl)ccc1Cl)n1ccnc1	27%	?	12%	0%
CCN(CC)S(=O)(=O)c1ccc2c(c1)N(CC(=O)N1CCN(c3cccc(C(F)(F)F)c3)CC1)C(=O)CO2	/	-29	/	/
O=C(NCCCn1ccnc1)c1cc(-c2cccnc2)nc2ccc(Br)cc12	1.5µM*	-26	21%	12µM*
CC1(C)CCc2c([nH]c3ccccc3c2=O)O1	?	4	25%	?
SMILES	Pf growth 96h	HCMV antiviral	HCV inh	Pf growth 48h
O=c1c(=O)n(-c2ccc(F)c(F)c2)ccn1Cc1ccc(F)cc1Cl	/	-31	/	/
COc1ccccc1NC1=NCCS1	/	19	1%	20%
CCN(CC)C(=O)Cn1c(=O)n(Cc2ccc(F)cc2)c(=O)c2sccc21	?	15	5%	9%
CC(C)(C)c1ccc(-n2ncc3c2CCCC3NC(=O)CN2CCCC2=O)cc1 (stereo not drawn)	13µM*	-67*	10µM*	18%
COc1cc(Cl)c(NS(=O)(=O)c2cc(-c3cc(C)no3)ccc2OC)c(OC)c1	/	-3	/	/
O=C(NCC1CCCCN1)c1cc(OCC(F)(F)F)ccc1OCC(F)(F)F (stereo not drawn)	?	0	10µM*	-25%
